Most compounds without a hit are left out; they make up all but 19% or so of the library.
TDP1 cell CPT = qHTS for Inhibitors of human tyrosyl-DNA phosphodiesterase 1 (TDP1): qHTS in cells in presence of CPT; chicken DT40 Tdp1-/-;hTDP1 cells + 20 nM CPT, ATP luminescence, 48 h; Potency, µM (series often up to 46.2 µM), inactives show at the highest dose activity change, negative = growth inhibition, actives largely listed as inhibitors; 420,000 tested, 12% active; note: potency is the fitted concentration of half-maximal effect; % is set by controls: 0 for no effect and ±100 for the full control effect; nearly all actives have a fitted effect of over 55% in size
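Cell growth measured by CellTiter-Glo luminescence after a minimum 48 h, 37 C compound exposure with 20 nM CPT in Tdp1-knockout DT40 cells stably expressing hTDP1, seeded 400/well; qHTS titration format.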
HepG2 viability = qHTS for Inhibitors of TGF-b: Cytotox Counterscreen; 410,000 tested, 0.76% active; HepG2 CAGA-GFP viability, ATP luminescence, 18 h; Potency, µM (titrated, usually from 46.1 µM), for the others: at the highest dose activity change, negative = cytotoxicity, usual class: cytotoxic; note: potency is the fitted concentration of half-maximal effect
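HepG2 CAGA-GFP cells (1000/well, DMEM with 1% FBS) received compound, then TGF-beta at 500 pg/mL final, and were incubated 18 hours at 37 degrees C. Viability was read by CellTiter-Glo luminescence. Media-only wells were set as complete cell-killing and DMSO as no toxicity.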
IL-1B inflam inh = qHTS for Inhibitors of Inflammasome Signaling: IL-1-beta AlphaLISA Primary Screen; 360,000 tested, 4.7% active; THP-1 LPS/ATP IL-1B secretion, AlphaLISA, 16 h; stronger effect = lower value; activity change, % at 57.5 µM; in the data active = activity change below about -50%; inconclusive = mostly about -30% to -49%; note: % is set by controls: 0 for no effect and ±100 for the full control effect
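Secreted IL-1B measured by AlphaLISA bead assay after 16 h compound exposure of THP-1 cells; compounds (final up to 57.5 uM) added 1 h before LPS (250 ng/mL) and ATP (1.25 mM) stimulation; lower signal means less secretion.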
TDP1 inh = qHTS Assay for Inhibitors of Tyrosyl-DNA Phosphodiesterase (TDP1); Tyrosyl-DNA phosphodiesterase 1 (Homo sapiens), Q9NUW8; recombinant TDP1, AlphaScreen DNA substrate cleavage; Potency, µM (top dose mostly 130 µM), for inactives: at the highest dose activity change, negative = inhibition, hits mostly inhibitors; 350,000 tested, 0.28% active; AID 485290, 2010; note: potency is the fitted concentration of half-maximal effect; % is set by controls: 0 for no effect and ±100 for the full control effect; nearly all actives have a fitted effect of over 40% in size
Target sequence (Q9NUW8 whole entry, looked up): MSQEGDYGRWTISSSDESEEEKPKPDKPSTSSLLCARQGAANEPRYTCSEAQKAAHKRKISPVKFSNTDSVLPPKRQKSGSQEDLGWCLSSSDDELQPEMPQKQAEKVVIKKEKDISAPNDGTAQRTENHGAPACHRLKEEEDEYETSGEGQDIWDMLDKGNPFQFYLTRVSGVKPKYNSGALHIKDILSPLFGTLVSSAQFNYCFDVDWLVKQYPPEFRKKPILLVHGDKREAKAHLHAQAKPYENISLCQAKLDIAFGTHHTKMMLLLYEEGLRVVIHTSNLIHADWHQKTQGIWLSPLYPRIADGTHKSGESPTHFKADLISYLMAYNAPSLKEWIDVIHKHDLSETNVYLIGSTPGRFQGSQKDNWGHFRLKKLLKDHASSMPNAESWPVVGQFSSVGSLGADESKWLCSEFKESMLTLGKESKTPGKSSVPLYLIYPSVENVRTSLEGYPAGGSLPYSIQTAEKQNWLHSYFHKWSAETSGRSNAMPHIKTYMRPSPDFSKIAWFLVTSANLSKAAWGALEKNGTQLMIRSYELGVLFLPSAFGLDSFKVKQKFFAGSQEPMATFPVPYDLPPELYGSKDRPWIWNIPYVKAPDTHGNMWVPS
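Compounds were preincubated with Tdp1 (1 nM final) for 15 min at room temperature before substrate (15 nM final) started a 5 min reaction; beads (10 ug/ml final) were then added for 10 min before AlphaScreen detection.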
TDP1 cell noCPT = qHTS for Inhibitors of human tyrosyl-DNA phosphodiesterase 1 (TDP1): qHTS in cells in absence of CPT; DT40 Tdp1-/- hTDP1 cells, no CPT, ATP luminescence, 48 h; Potency, µM (doses to about 46.2 µM), without a hit: top-dose activity change, negative = growth inhibition, most hits filed as inhibitors; 420,000 tested, 15% active; note: potency is the fitted concentration of half-maximal effect; % is set by controls: 0 for no effect and ±100 for the full control effect; nearly all actives have a fitted effect of over 55% in size
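A cellular qHTS used chicken DT40 cells lacking endogenous Tdp1 but carrying stably transfected human TDP1. Compounds were applied without camptothecin, and cell growth kinetics were judged by ATP-dependent luminescence after ≥48 hr.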
TGFb SMAD3 inh = qHTS for Inhibitors of TGF-b. 410,000 tested, 1.2% active. AID 588855, 2011. HepG2 CAGA-GFP TGF-b/SMAD3 reporter, GFP fluorescence, 18 h; TGF-beta stimulated, 500 pg/mL final. Potency, µM (series often up to 46.1 µM), without a hit: at the top dose activity, negative = inhibition, most hits filed as inhibitors; note: potency is the fitted concentration of half-maximal effect; % is set by controls: 0 for no effect and ±100 for the full control effect; nearly all actives have a fitted effect of over 65% in size
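TGF-beta reporter screen: HEPG2 CAGA-GFP, 1% FBS, 500 pg/mL TGF-beta final, 18 h; per-cell GFP summed per well; curves fitted and categorized by class.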
* marks the source's active call; other numbers are inactive results; i = inactive; ? = inconclusive; . = no result shown; [ ] = remark or other dose. Unless noted, calls come from the whole dose curve; as a rule, active = well fitted curve in the direction sought with a large enough effect; inconclusive = small, poorly fitted or top-dose-only effect, or another doubt; inactive = no such curve, though single readings can be large; an effect the other way counts as inactive or inconclusive.

SMILES	TDP1 cell CPT	HepG2 viability	IL-1B inflam inh	TDP1 inh	TDP1 cell noCPT	TGFb SMAD3 inh
COc1ccc(-c2[nH]ncc2CNCC(C)(C)N2CCOCC2)cc1F	1%	16%	-3	3%	2%	1%
Cc1cc(S(=O)(=O)Nc2ccc(-c3ccc(N4CCCCC4)nn3)cc2)c(C)cc1Cl	13µM*	-4%	.	4%	?	-29%
CCC(C(=O)NC1CCCC1)N(C(=O)Cn1nnc(-c2ccc(C)o2)n1)c1cccc(OC)c1 (stereo not drawn)	13%	-1%	23	6%	-18%	4%
COCCn1c(=O)c(-c2ccc(F)cc2)nc2cnc(Oc3ccccc3)nc21	-13%	.	.	.	2%	.
CC(=O)c1ccc(NC(=O)Cn2c(=O)oc3cc(S(=O)(=O)N4CCCCC4)ccc32)cc1	-16%	-1%	.	-1%	-23%	2%
COc1ccc(N2CCN(C(=O)c3ccc(COc4ccc5c(C)cc(=O)oc5c4)cc3)CC2)cc1	?	-14%	-20	5%	16µM*	?
CCCCCCCCCCCCCCCC[n+]1ccc(/C=N/O)cc1	1.6µM*	-113%	-100*	-3%	1.6µM*	?
O=C1C2=CC[C@H]3C(=O)N(C4CCCCC4)C(=O)[C@@H]3[C@@H]2[C@H](O)[C@@H]2O[C@H]12	.	.	.	1%[21 µM]	.	.
CCc1nc(N2CCN(C(=O)c3ccco3)CC2)c2c3c(sc2n1)CCCC3	?	-20%	-20	6%	?	0%
Cn1c(=O)c2c(SCCN3CCOCC3)nc(C3CCCC3)nc2n(C)c1=O	16µM*	-9%	30	1%	21µM*	-12%
CCOc1ccc(-c2cc(C(=O)N/N=C/c3cccnc3)c3ccccc3n2)cc1	2.3µM*	-19%	23	2%	1.8µM*	1%
CC(OC(=O)c1nc(Cl)ccc1Cl)C(=O)c1ccccc1 (stereo not drawn)	-1%	0%	-1	.	-1%	-2%
Cc1cc(NC(=O)C2CCCC2)nc2c1c(=O)oc1ccccc12	?	-2%	18	7%	18µM*	27%
O=C(c1cnc(N2CCN(c3ccccn3)CC2)c2ccccc12)N1CCN(c2cccc(Cl)c2)CC1	13µM*	0%	-60*	2%	12µM*	-16%
O=C1NC(Cc2ccccc2)c2nc3cc(F)ccc3c(=O)n2-c2cc3ccccc3cc21 (stereo not drawn)	5.2µM*	-18%	-11	.	5.8µM*	9%
Oc1ccc(NC(=S)N=Nc2c(O)[nH]c3ccc(Br)cc23)cc1	-78%	22µM*	-64*	11%	23µM*	?
Cc1ccc(Cl)cc1NC(=O)c1cnc(N2CCCCC2)c2ccccc12	18µM*	-4%	.	1%	13µM*	?
CCN(CC)CCOC(=O)C(Cc1ccco1)Cc1cccc2ccccc12 (stereo not drawn)	?	-30%	-57*	.	?	-25%
COc1cc(-c2nnc(SCC(=O)NC(C)C)o2)cc(OC)c1OC	-29%	-8%	.	11%	-18%	49%
COC(=O)c1[nH]c2ccc(F)cc2c1NC(=O)CCN1CCN(Cc2ccc3c(c2)OCO3)CC1	16µM*	-21%	-1	4%	21µM*	-3%
CCOc1cc(NC(=O)c2ccco2)c(OCC)cc1NC(=O)Cc1ccc(OC)c(OC)c1	?	-2%	10	-2%	8.2µM*	-11%
Cc1ccc(CSc2ncc(Cl)c(C(=O)Oc3ccc(F)cc3)n2)cc1	-23%	-55%	.	0%	-5%	-20%
Cc1ccc(NC(=O)C2CCN(C(=O)OC(C)(C)C)CC2)cc1S(=O)(=O)N1CCCCC1	?	-2%	-5	-4%[56.1 µM]	-51%	?
O=C1OC[C@@H]2CCCN2C(=O)[C@@H](CC(=O)N(CCO)Cc2ccccc2)C/C=C\CC[C@H]1Cc1ccc(F)cc1	?	-34%	-12	2%	?	?
Cc1cc(C(=O)CSc2nc(N)cc(N)n2)c(C)n1CCc1ccc(F)cc1	?	-36%	-66*	9%	?	?
SMILES	TDP1 cell CPT	HepG2 viability	IL-1B inflam inh	TDP1 inh	TDP1 cell noCPT	TGFb SMAD3 inh
CCNC(=O)C1(C)CCCN(C(=O)Cc2ccc(OC)c(OC)c2)C1 (stereo not drawn)	4%	10%	4	.	-12%	4%
C[C@H](CO)N1C[C@H](C)[C@H](CN(C)S(=O)(=O)c2ccc(Cl)cc2)OCc2cnnn2CCCC1=O	?	13%	-16	.	?	9%
Cc1cc(C)c2c(c1)[C@@H]1C=CC[C@@H]1[C@H](c1ccc(S(=O)(=O)N3CCOCC3)cc1)N2	16µM*	-14%	-17	0%	18µM*	0%
Cc1c(NC(=O)c2ccc(NC(=O)C3CC3)cc2)cccc1C(=O)O	-2%	13%	-4	3%	7%	0%
CCCN(CCC)C(=O)CSc1nc2ccccc2c(=O)n1C1CCCC1	13µM*	-7%	0	0%	13µM*	?
COc1ccc(/C=C(/NC(=O)c2ccccc2)c2nc3ccccc3[nH]2)cc1OC	?	-1%	33	2%	?	1%
O=C(Nc1ccc(-c2nc3ccccc3[nH]2)cc1)c1c(F)c(F)c(F)c(F)c1F	-2%	6%	-7	0%	-7%	1%
COC(=O)c1cnn(-c2ccc(C(=O)Nc3ccc(C(C)=O)cc3)cc2)c1N	-3%	2%	.	35µM*	-12%	-3%
Cc1ccc2ccc3cccnc3c2n1	0.92µM*	-31%	91	.	1µM*	-18%
C=Cc1cc2c(cc1O)CCC1C2CCC2(C)C(O)CCC12 (stereo not drawn)	?	-19%	?	.	16µM*	-39%
CCN(c1cccc(C)c1)S(=O)(=O)c1cc2c(cc1C)n(C)c(=O)c(=O)n2C	-5%	0%	.	4%	-22%	-4%
c1ccc(CCNc2c3c(nc4ncnn24)CCC3)cc1	?	-38%	-10	0%	?	?
Nc1ccc2oc(=O)ccc2c1I	.	.	.	3%	.	.
Cc1ccc(C=Nc2ccccc2C(N)=O)s1	4.1µM*	-1%	30	5%	3.7µM*	?
CCc1nn2c(=O)cc(COC(=O)c3ccc(NC(=O)c4cccs4)cc3)nc2s1	6.5µM*	0%	.	1%	6.5µM*	3%
COc1ccc(-c2c[n+](CC(=O)c3ccccc3)c3n2CCCCC3)cc1	7.3µM*	-3%	?	0%	4.1µM*	-11%

Assay outcomes: PubChem, National Center for Advancing Translational Sciences (NCATS)
